This is a sample that favours compounds with a hit; in the whole collection about 2.8% have one here.
HGIII-sPLA2 inh = Inhibits HGIII-sPLA2 liposome hydrolysis, primary screen. Q9NZ20. QFRET BODIPY PC-A2 liposome hydrolysis, fluorescence. inhibition, % at 12.2 µM. 370,000 compounds, 0.56% hits;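 active means inhibition above mean plus 3 SD of compounds lying within the high and low control bounds, cut at about 19% in these data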
Target sequence (Q9NZ20 whole entry, looked up): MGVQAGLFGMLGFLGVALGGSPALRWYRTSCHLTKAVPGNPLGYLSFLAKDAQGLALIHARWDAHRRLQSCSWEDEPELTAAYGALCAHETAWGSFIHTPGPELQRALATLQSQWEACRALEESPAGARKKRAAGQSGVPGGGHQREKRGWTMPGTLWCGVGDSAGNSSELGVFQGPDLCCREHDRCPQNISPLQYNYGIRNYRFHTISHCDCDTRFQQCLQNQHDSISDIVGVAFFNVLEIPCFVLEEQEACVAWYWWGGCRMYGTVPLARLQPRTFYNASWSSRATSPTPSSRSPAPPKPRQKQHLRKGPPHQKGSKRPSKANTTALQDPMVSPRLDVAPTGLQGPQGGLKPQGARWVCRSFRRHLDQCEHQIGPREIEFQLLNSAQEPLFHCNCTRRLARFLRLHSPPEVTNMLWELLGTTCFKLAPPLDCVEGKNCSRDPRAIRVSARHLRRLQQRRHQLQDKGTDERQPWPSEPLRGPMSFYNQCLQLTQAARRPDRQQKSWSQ
MsrA act = bovine methionine sulfoxide reductase A activation. purified bovine MsrA, absorbance read-out. activation, % at 10.6 µM. 360,000 compounds, 0.3% hits. AID 602163; in the data active means activation above about 7.5%
rCAG RNA binder = binds r(CAG) RNA repeats | r(CAG) RNA repeat, TO-PRO-1 dye displacement fluorescence | inhibition, % at 3 µM | 370,000 compounds, 1.3% hits;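 active means inhibition above the plate cutoff, the mean of all test compounds on that plate plus 3 SD, cut at about 35% in these data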;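 further: higher means more dye released from RNA so lower well fluorescence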
MsrA inhibitor = inhibitors of bovine MsrA | inhibition, % at 15.5 µM | AID 651718 | 360,000 compounds, 0.75% hits | purified bovine MsrA, absorbance read-out; in the data active means inhibition above about 4.5%
MsrA act confirm = confirmation of bovine methionine sulfoxide reductase A activators. shares compounds with MsrA act. purified bovine MsrA, absorbance read-out. activation, % at 10.6 µM. 1,000 compounds, 12% hits. AID 602270; in the data active means activation above about 4%;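 further: enzyme coupled to thioredoxin and thioredoxin reductase with NADPH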
Large screens that a line does not name were inactive (follow-up assays come after a bar, where shown).

COCCCn1c(=O)c2ccccc2n2c(=S)[nH]nc12	MsrA act 9.8 | MsrA act confirm 5.4
O=C1NC(Cc2ccccc2)c2nc3cc(F)c(F)cc3c(=O)n2-c2ncccc21 (configuration not stated)	MsrA act 9.7 | MsrA act confirm inactive
COc1ccccc1NC(=O)COC(=O)C12CC3CC(CC(Cl)(C3)C1)C2	MsrA act 15.2 | MsrA act confirm inactive
CC1(C)CC(=O)c2sc(N3CCCCC3)nc2C1	none
COc1ccc(/C=N/Nc2nnc(C)n2N)cc1OC	MsrA act 9.0 | MsrA act confirm inactive
O=C(c1ccc(S(=O)(=O)N2CCOCC2)cc1)N1CCN=C1SCc1cccnc1	none
O=C(O)c1ccccc1NS(=O)(=O)c1ccc2c3c(cccc13)C(=O)N2	none
O=C(N/N=C\C=C\c1ccc2c(c1)OCO2)C1COc2cc3ccccc3cc2O1 (configuration not stated)	none
O=C(COc1cccnc1[N+](=O)[O-])N1CCN(S(=O)(=O)c2ccc3ccccc3c2)CC1	none
COc1ccccc1-[n+]1c(C)cc(/C=C2\Sc3ccccc3N2C)cc1C	MsrA act 8.2 | MsrA act confirm inactive
O=S1(=O)CCOC[C@H](c2ccccc2)N1Cc1cccc(F)c1	MsrA act 11 | MsrA act confirm inactive
O=C(COc1ccccc1)Nc1ccc([N+](=O)[O-])cc1	MsrA act 20 | MsrA act confirm inactive
O=C(N/C(=C/c1cccc([N+](=O)[O-])c1)C(=O)N1CCCC1)c1ccccc1	none
COc1ccc(NC(=O)/C=C/c2ccc3c(c2)OCO3)cc1	none
COc1ccc(-c2ccc(NS(=O)(=O)c3cc([N+](=O)[O-])ccc3C)cc2)nn1	none
O=C(CCN1C(=O)S/C(=C\c2cccs2)C1=O)Nc1nccs1	none
CCN(CC)S(=O)(=O)c1cc(NC(=O)COC(=O)CCC(=O)c2cccs2)ccc1C	MsrA act 8.4 | MsrA act confirm inactive
COc1cccc(NC(=O)CN(C)CC(=O)NCc2ccc3c(c2)OCO3)c1	MsrA act 11.4 | MsrA act confirm inactive
COc1ccc(NC(=O)CSc2nnc(N)s2)c([N+](=O)[O-])c1	none
O=C1CC(c2ccccc2)CC(O)=C1C=Nc1ccc(Cl)cc1 (configuration not stated)	none
O=C1C=C(NCc2ccccc2)c2ccccc2C1=O	MsrA act 9.4 | MsrA act confirm 8.9
COC(=O)Cc1[nH]n(-c2nc3ccccc3s2)c(=O)c1C(C)=Nc1ccc(Cl)cc1	MsrA act 8.2 | MsrA act confirm inactive
CC(CN1C(C)CCCC1C)OC(=O)c1ccccc1Br (configuration not stated)	none
CC1CCCCN1C(=O)CSc1nnc(-c2ccco2)n1C (configuration not stated)	MsrA act 25.6 | MsrA act confirm inactive
CCN1C=C(C(C)=O)C(=O)CC1	none
C[C@@]12CCC[C@H](O1)[C@@H]([C@H](O)c1ccccc1)O2	none
S=c1[nH]nc(-c2cccnc2)n1/N=C/c1cccs1	MsrA act 10 | MsrA act confirm inactive
Cc1cc(Cl)ccc1OCc1n[nH]c(=S)n1C1CCCCC1	MsrA act 8.6 | MsrA act confirm inactive
CCCOc1ccc(C(=O)Nc2ccc(N(C)C)cc2)cc1	none
O=C(CNc1cccc([N+](=O)[O-])c1)NCCCc1ccccc1	none
CCOc1ccc(C(CC(=O)O)NS(=O)(=O)c2ccc(C)cc2)cc1OC (configuration not stated)	none
CN1C(=O)N(CC(=O)NCc2ccc(Cl)cc2Cl)C(=O)C12CCCCC2	none
COC(=O)c1ccc(C(C(=O)NC2CCCCC2)N(C(=O)Cc2cccs2)C2CC2)cc1 (configuration not stated)	MsrA act 7.9 | MsrA act confirm inactive
CCN1CCN(C2=C(NS(=O)(=O)c3ccc(NC(C)=O)cc3)C(=O)c3ccccc3C2=O)CC1	MsrA act 8.9 | MsrA act confirm inactive
O=C(NC(=S)NNC(=O)c1ccccc1[N+](=O)[O-])c1ccc(Br)cc1	MsrA act 10.0 | MsrA act confirm inactive
Cn1c(=O)c2ncn(CC(=O)N/N=C/C=C/c3ccccc3)c2n(C)c1=O	none
Cn1c(=NC(=O)C2CCN(S(=O)(=O)c3cccs3)CC2)sc2ccccc21	none
Cc1ccc(S(=O)(=O)Nc2cccc(-c3ccc4nnc(C)n4n3)c2)s1	MsrA act 20 | MsrA act confirm inactive
O=C(COC(=O)c1ccc([N+](=O)[O-])s1)Nc1cccc(S(=O)(=O)NC2=NCCCCC2)c1	MsrA act 9.8 | MsrA act confirm 4.4
COc1cc(/C=N/NC(=O)c2nnn(-c3nonc3N)c2-c2cccs2)ccc1O	none
Cc1ccc(S(=O)(=O)N2CCC(C(=O)NCCCOC(C)C)CC2)cc1	MsrA act 7.7 | MsrA act confirm inactive
CC(C)(C)c1cc(NC(=O)c2ccco2)n(-c2ccccc2)n1	MsrA act 16 | MsrA act confirm inactive
COc1ccc(C(=O)Nc2ccc(S(=O)(=O)Nc3cc(C)nc(C)n3)cc2)cc1	none
COc1ccc(N(CC(=O)NCc2cccnc2)S(=O)(=O)c2ccccc2)c(OC)c1	MsrA act 13 | MsrA act confirm inactive
CCOc1nc(NCCN2CCOCC2)nc(NC(C)C)n1	none
CCN1C(=NCCc2ccc(Br)cc2)N[C@@H](c2ccccc2)[C@H](C(=O)OC)[C@H]1C	none
O=C(O)c1cc(-c2ccc(Cl)cc2)n[nH]1	MsrA act 9.2 | MsrA act confirm inactive
CN1CCN(C(c2ccc(F)cc2)c2ccc3cccnc3c2O)CC1 (configuration not stated)	none (no result: HGIII-sPLA2 inh, rCAG RNA binder, MsrA inhibitor)
O=C(COC(=O)c1ccc([N+](=O)[O-])s1)Nc1ccc(F)cc1	MsrA act 20 | MsrA act confirm 9.1
Cc1ccc(-c2nc3ccccc3o2)cc1NC(=O)Cc1cccs1	none
Oc1c(N=Nc2ccc(F)cc2)ccc2ccccc12	none
COc1ccc(-c2nnn(Cc3ccccc3F)n2)cc1	MsrA act 16 | MsrA act confirm inactive
COc1cccc(NC(=O)CN(C)C(=O)CCNC(=O)c2ccccc2Cl)c1	MsrA act 8.0 | MsrA act confirm inactive
COc1cc(Nc2ccc(C(=O)O)cc2[N+](=O)[O-])cc(OC)c1	MsrA act 9.7 | MsrA act confirm 8.1
O=C(Cn1c(=O)oc2ccccc21)Nc1n[nH]c(=S)s1	MsrA act 7.9 | MsrA act confirm 5.5
COc1ccc(NC(=S)N(Cc2ccc(C(=O)O)cc2)Cc2ccc(OC)c(OC)c2)cc1	none
O=C1c2ccccc2-c2c1cccc2C(=O)N(CCO)CCO	MsrA act 12 | MsrA act confirm inactive
CCc1nc2c(OCc3ccccc3C(=O)OC)cccn2c1N(C)C(=O)Nc1ccccc1OC	none
CCOc1ccccc1NC(=S)N1CCN(c2cccc(OC)c2)CC1	MsrA act 8.5 | MsrA act confirm inactive
CC(=O)Oc1c(S(=O)(=O)c2ccccc2)c(C)nn1C(C)(C)C	MsrA act 10.2 | MsrA act confirm inactive

Assay outcomes: PubChem, The Scripps Research Institute Molecular Screening Center
